AmpC inh no detg: blocks E. coli AmpC beta-lactamase in detergent-free assay; P00811; AmpC nitrocefin hydrolysis, absorbance 480 nm, 0.0001% Triton; Potency, µM (top dose mostly 57.1 µM), for inactives: at the highest dose activity change, negative = inhibition, usual class: inhibitors; 0.52% of 330,000 active; AID 485341;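 further: plate controls were no compound for no effect and no enzyme for full effect; nearly all actives have a fitted effect of over 20% in size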
Target sequence (P00811 whole entry, looked up): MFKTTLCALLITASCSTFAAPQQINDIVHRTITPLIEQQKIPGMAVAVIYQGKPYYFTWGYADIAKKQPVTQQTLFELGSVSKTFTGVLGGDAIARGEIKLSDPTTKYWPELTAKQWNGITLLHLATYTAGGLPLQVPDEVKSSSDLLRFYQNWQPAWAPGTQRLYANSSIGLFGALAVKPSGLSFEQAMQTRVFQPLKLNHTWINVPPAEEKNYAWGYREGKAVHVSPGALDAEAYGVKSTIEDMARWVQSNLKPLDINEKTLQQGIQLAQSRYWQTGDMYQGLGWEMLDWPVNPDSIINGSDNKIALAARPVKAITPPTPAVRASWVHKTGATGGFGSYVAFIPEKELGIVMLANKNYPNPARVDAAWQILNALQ
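AmpC (5.3 nM in the dispensed reagent) in 20 mM phosphate pH 7.0 with 0.01% (detergent screen) or 0.0001% Triton X-100 was preincubated with compounds for 15 min at room temperature. Nitrocefin was then added from an 800 uM solution, and hydrolysis was followed at 480 nm.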
Sm TGR block: inhibitors of Schistosoma mansoni thioredoxin glutathione reductase; AID 485364; 3% of 360,000 active; Q962Y6; purified TGR, DTNB reduction, TNB absorbance 405 nm; Potency, µM (doses to about 114 µM), inactives show top-dose activity change, negative = inhibition, hits mostly inhibitors; further: on the % scale 0 is the no-effect control and ±100 the full control effect; nearly all actives have a fitted effect of over 60% in size
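First, TGR (20 nM dispensed) and NADPH were mixed with compound. Second, a 15 min room-temperature incubation followed. Third, further NADPH and then DTNB were added to start the reaction. Finally, TNB absorbance was monitored kinetically.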
Pf growth 48h: P. falciparum growth inhibition at 48 hours (one generation) | P. falciparum luciferase growth in erythrocytes, 48 h | Potency, µM (titrated, usually from 28.7 µM), inactives show at the top dose activity change, negative = inhibition, usual class: inhibitors | 5.9% of 310,000 active; further: on the % scale 0 is the no-effect control and ±100 the full control effect
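Read-out is firefly luciferase luminescence from an integrated reporter in P. falciparum, so falling signal marks reduced parasite growth. Infected erythrocytes were at 2% hematocrit and 0.1% parasitemia (final) in Albumax-supplemented RPMI 1640.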
Pf growth 96h: P. falciparum growth inhibition at 96 hours. 6.9% of 320,000 active. P. falciparum luciferase reporter growth, 96 h. Potency, µM (series often up to 28.7 µM), for inactives: at the top dose activity change, negative = inhibition, usual class: inhibitors; further: on the % scale 0 is the no-effect control and ±100 the full control effect
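Luminescence readout: decreased luciferase signal marks inhibited growth of reporter-expressing P. falciparum in infected red cells (2% hematocrit, 0.05% parasitemia final), exposed to compound two generations (96 h, 37 C, 5% CO2).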
SARS PLP yeast: SARS-CoV PLP inhibition in yeast; S. cerevisiae expressing SARS-CoV PLpro, growth rescue; Potency, µM (doses to about 32.9 µM), inactives show at the highest dose activity, positive = growth rescue, actives largely listed as activators; 0.19% of 330,000 active; AID 485353; calls by dose curve; further: 0% is about no effect; nearly all actives have a fitted effect of over 55% in size
AmpC detergent: inhibitors of E. coli AmpC beta-lactamase with detergent. P00811. AmpC hydrolysis of nitrocefin, absorbance 480 nm, 0.01% Triton. Potency, µM (series often up to 114 µM), for the others: at the top dose activity change, negative = inhibition, usual class: inhibitors. 0.041% of 370,000 active;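 further: 0% = no-compound wells and -100% = no-enzyme wells; nearly all actives have a fitted effect of over 25% in size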
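20 mM phosphate pH 7.0 + 0.01% (detergent screen) or 0.0001% Triton X-100; 5.3 nM AmpC reagent; cpd preinc 15 min RT; nitrocefin (800 uM stock) to start; A480 q20 s × 4 min; Activity was normalised to no-enzyme and no-compound control wells.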
Starred values were filed as active, the others as inactive; ? = inconclusive; · = no result shown; ! = a repeat was not active; [ ] = remark or other dose. This is a sample that favours compounds with a hit; in the whole collection about 12% have one here. Unless noted, the call rests on the fitted dose curve; in most records, active means well fitted curve in the direction sought with a large enough effect; inconclusive means small, poorly fitted or top-dose-only effect, or another doubt; inactive means no such curve, though single readings can be large; an effect the other way counts as inactive or inconclusive. Potency means the concentration at half of the fitted maximal effect.

SMILES	AmpC inh no detg	Sm TGR block	Pf growth 48h	Pf growth 96h	SARS PLP yeast	AmpC detergent
S=c1[nH]nc(-c2ccccn2)n1/N=C/c1ccc(Br)s1	-27%	0%	33%	?	5%	-13%
O=C(C#Cc1ccccc1)c1ccco1	-35%	0.89µM*	-30%	-17%	-66%	?
O=C(O)CCc1ccc(-c2ccc(F)cc2)n1CCC(=O)O	-27%	14µM*	-7%	·	4%	3%
CN1CCN(c2nc(-c3cccnc3)nc3ccccc23)CC1	22%	2%	?	-20%	-1%	-7%
CCCCc1ccc(NC(=S)NCCc2ccc(F)cc2)cc1	-41%	10%	-1%[5.75 µM]	11%	-1%	0%
COc1ccc(CNc2nc3c(c(=O)n(C)c(=O)n3C)n2Cc2ccccc2Cl)cc1	·	-1%	·	·	·	1%
Cc1ccc([N+](=O)[O-])cc1NC(=S)NC(=O)c1cccs1	-19%	-7%	34%	24%	-16%	-14%
CCOC(=O)C1CCCN(C(=O)c2ccc(CS(=O)(=O)c3ccc(C)cc3)o2)C1 (configuration not stated)	6%	20µM*	·	?	-8%	-13%
O=C(CCCC(=O)N(CC(=O)NC1CCCCC1)c1ccccc1F)Nc1ccccn1	10%	-4%	-9%	?	1%	-15%
CCCCN(C(=O)CCn1c(=O)oc2ccccc21)c1ccccc1	30%	25µM*!	?	?	-4%	-3%
CC1=C(C(N)=O)C(c2ccccn2)n2nc(-c3ccccc3Cl)nc2N1 (configuration not stated)	1%	-3%	4%	10µM*	0%	?
O=C1N/C(=C/c2ccc(N3CCOCC3)o2)C(=O)N1c1cccc(Cl)c1	-17%[2.29 µM]	2.8µM*	-1%	-4%	0%	-1%
COC(=O)c1c(C)[nH]c(C(=O)OCC(=O)c2ccc(C)s2)c1C	-26%	·	·	·	-26%	·
COc1ccc(OCC(=O)Nn2c(-c3ccc(C)cc3)nc3ccccc3c2=O)cc1	-14%	2%	27%	-7%	22%	0%
O=C(Cn1c(=O)oc2ccccc21)N1CCN(c2ccccc2)CC1	-18%	-2%	13%	13µM*	-1%	-9%
CC(C)(C)OC(=O)NCCCC[C@H](NC(=O)c1nc[nH]c1C(=O)NC(c1ccccc1)c1ccccc1)C(=O)OC(C)(C)C	-6%	10%	3.7µM*	2.1µM*	1%	8%
O=P(OC1CCCCC1)(OC1CCCCC1)C(O)c1c(Cl)cccc1Cl (configuration not stated)	21%	-2%	10µM*	5.2µM*	-24%	-6%
COc1ccc(C(=O)/C=C/c2cn(CC(O)CN3CCc4ccccc43)c3ccccc23)cc1 (configuration not stated)	·	-10%	·	·	·	24%
CCOC(=O)N1CCN(C(=O)C(C)N(c2ccc(Oc3ccccc3)cc2)S(C)(=O)=O)CC1 (configuration not stated)	0%	0%	12µM*	?	-2%	5%
CC(C)(C)OC(=O)CNC(=O)c1[nH]cnc1C(=O)N[C@@H](CCCCNC(=O)OC(C)(C)C)C(=O)OC(C)(C)C	174%	-5%	?	?	-1%	2%
c1cncc(-c2nc(N3CCCCCC3)c3ccccc3n2)c1	72%	4%	0.47µM*	·	-15%	-3%
Cc1cc(C)cc(NC(=O)CN2C(=O)c3ccccc3Sc3ncccc32)c1	·	6%	·	·	·	18%
COc1ccc(NC(=O)C(CC(=O)O)Cc2ccccc2)cc1 (configuration not stated)	-1%	1%	4%	7.4µM*	6%	?
COc1ccc2cc(C(=O)C3CCCN(C(=O)c4cc5nc(C)cc(C)n5n4)C3)ccc2c1 (configuration not stated)	165%	2%	12%	24%	3%	6%
CCCOP(=O)(c1ccc(N(C)C)cc1)C(O)c1ccccc1OC (configuration not stated)	21%	-28%	1%	8%	4%	?
SMILES	AmpC inh no detg	Sm TGR block	Pf growth 48h	Pf growth 96h	SARS PLP yeast	AmpC detergent
Cc1ccccc1-n1c(Cn2c(=O)sc3ccccc32)nnc1SCC(=O)N1CCCC1	129%	-6%	?	?	28%	-7%
Cc1cccc(N2CCN(C(=O)CCCCCn3c(=S)[nH]c4ccc(N5CCOCC5)cc4c3=O)CC2)c1C	-25%	-15%	9.3µM*	3%	-1%	0%
CN(C)S(=O)(=O)c1cccc(NC(=S)N/N=C/c2cc(Br)ccc2O)c1	?	-16%	2.1µM*	?	20%	-1%
CCOC(=O)c1cc(S(=O)(=O)NCc2ccc(OC)cc2)[nH]n1	·	6%	·	·	·	16%
Cc1ccc2[nH]c(-c3cccc(F)c3)cc(=O)c2c1	-23%	-19%	5.2µM*	4.1µM*	3%	-7%
O=C(NC(Nc1ncc(S(=O)(=O)c2ccc([N+](=O)[O-])cc2)s1)(C(F)(F)F)C(F)(F)F)c1ccc(Cl)cc1	-31%	-16%	9.3µM*	·	-18%	-1%
CCN1C(C(=O)c2ccccc2)=C(OC(=O)COc2ccccc2)c2ccccc2S1(=O)=O	·	16µM*	·	·	·	4%
O=C(CSc1n[nH]c(-c2ccccc2)n1)Nc1ncc(Br)cc1Br	-40%	3%	7%	2.9µM*	1%	-14%
Cc1ccc(C)c(N2CCN(C(=O)c3ccc(Cn4c(=S)[nH]c5ccc(N6CCOCC6)cc5c4=O)cc3)CC2)c1	-27%	-23%	2.6µM*	4.1µM*	0%	-2%
Cc1ccc(S(=O)(=O)Cc2ccc(C(=O)N3CCCCCC3)o2)cc1	9%	16µM*	·	-2%	-2%	?
Cc1ccc(/C=C/c2onc(C)c2S(=O)(=O)N2CCC(C(=O)NCc3ccc(Cl)cc3)CC2)cc1	·	0%	·	·	·	22%
CCOc1ccc(CNC(=O)C2Cc3ccccc3N2C(=O)CC)cc1 (configuration not stated)	·	4%	·	·	·	26%
NCCc1cc(O)c(O)cc1O	·	·	-11%	?	·	·
CCCCN1C(=O)C(O)=C(C(C)=O)C1c1ccc(OC)cc1OC (configuration not stated)	-13%	0%	51%	92%	1%	2%
C/C(CC(C)(C)c1ccccc1)=N\NS(=O)(=O)c1ccccc1	-30%	19%	6%	1%	1%	-8%
COc1ccc(C)cc1NC(=O)n1ncc2cc(Cl)ccc21	-6%	6%	11%	3.3µM*	0%	2%
